From the supplement of paper PMC11732987, “Enantioselective OTUD7B fragment discovery through chemoproteomics screening and high-throughput optimisation” (Communications Chemistry, 2025)

biological target: COPS5 (UniProt Q92905); assay: log2 ratio of Biotin-Ahx-Ub-VS probe labelling (fragment/DMSO); higher = less target engagement (more negative = stronger competition), active = hit call of the paper (q ≤ 0.05, log2 ratio ≤ -1); conditions: compound concentration: 200 uM; treatment time: 3 h
Description: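 Competitive ABPP in HEK293T cell lysate. Lysates were treated with each chloroacetamide fragment at 200 µM for 3 h, then with Biotin-Ahx-Ub-VS (0.5 µM, 1 h), NeutrAvidin-enriched and analysed by diaPASEF LC-MS/MS. Protein LFQ was median-normalised; average log2 ratio is fragment/DMSO from an unpaired t-test (n=3 treated, n=44 DMSO). Hits: q ≤ 0.05, log2 ratio ≤ -1, unique peptides ≥ 2.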

Chain of COPS5 (Q92905 whole entry, looked up, the tested form may be a part): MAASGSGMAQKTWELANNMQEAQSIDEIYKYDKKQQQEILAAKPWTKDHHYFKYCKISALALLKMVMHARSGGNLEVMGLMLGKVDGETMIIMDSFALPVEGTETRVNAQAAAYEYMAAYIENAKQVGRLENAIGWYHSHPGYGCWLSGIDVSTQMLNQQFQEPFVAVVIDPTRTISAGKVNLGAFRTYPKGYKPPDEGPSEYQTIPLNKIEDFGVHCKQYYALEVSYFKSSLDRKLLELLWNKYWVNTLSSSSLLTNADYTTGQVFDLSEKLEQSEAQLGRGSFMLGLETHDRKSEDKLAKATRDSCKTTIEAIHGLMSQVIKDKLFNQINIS

log2 ratio of Biotin-Ahx-Ub-VS probe labelling, inactive:
Cc1ccccc1OCC(=O)N1CCN(C(=O)CCl)CC1 0.104
CN(C)C(=O)c1ccc(NC(=O)CCl)cc1 0.125
O=C(CCl)N1CCc2nc[nH]c2C1c1ccc(Cl)cc1 (stereo not given) -0.139
Cl.Cn1ncc2c1CCCC2NC(=O)CCl (stereo not given) -0.0371
O=C(CCl)N1CCOCC1C1CC1 (stereo not given) 0.143
Cl.O=C(CCl)N[C@H]1C[C@@H](n2cccn2)C1 -0.0476
CC(O)CC1CCN(C(=O)CCl)CC1 (stereo not given) -0.25
O=C(CCl)Nc1cc(Cl)ccc1-n1cncn1 -0.332
Cc1ccc(CC(NC(=O)CCl)c2ccccn2)cc1.Cl (stereo not given) -0.0198
Cc1ccccc1CN(C)C(=O)CCl 0.0682
N#Cc1cnn(-c2ccccc2)c1NC(=O)CCl -0.123
O=C(CCl)Nc1ccc(F)cc1Cl -0.284
CC(NC(=O)CCl)c1noc(Cc2ccccc2)n1 (stereo not given) 0.201
O=C(CCl)N1CCC(C(O)c2ccc(F)cc2)CC1 (stereo not given) -0.113
O=C(CCl)N1CCC(OCc2ccccc2F)CC1 -0.148
CC(NC(=O)CCl)c1cc2n(n1)CCCC2.Cl (stereo not given) -0.394
O=C(CCl)N1CC2(CCOCC2)C1 0.161
O=C(CCl)N(C1=CCCCC1)C1CC1 -0.00116
O=C(CCl)N1CCC(C(=O)N2CCCCCC2)CC1 -0.0587
C[C@@H](NC(=O)CCl)c1cccc(C#N)c1 -0.193
Cl.O=C(CCl)NCCc1ncc(F)cc1F 0.213
CS(=O)(=O)c1ccc(NC(=O)CCl)cc1 0.0438
COc1cccc(CN(C)C(=O)CCl)c1 0.0731
CC1CN(c2ccc(NC(=O)CCl)cc2)CC(C)O1 (stereo not given) 0.159
Cc1nnc(C(NC(=O)CCl)c2ccccc2)n1C (stereo not given) 0.37
O=C(CCl)NC1CCN(C(=O)C2CCCCC2)CC1 -0.188
O=C(CCl)Nc1ccc(N2CCCC2=O)cc1 0.31
O=C(CCl)Nc1nc(-c2cccs2)cs1 0.0647
O=C(CCl)NC1CCOc2ccccc21 (stereo not given) -0.296
CC(c1ccccc1)N(C)C(=O)CCl (stereo not given) 0.082
O=C(CCl)NCC1(c2ccccc2)CC1 0.0827
CN(C(=O)CCl)c1nc2ccccc2s1 -0.0311
O=C(CCl)N1CCN(C(=O)Nc2ccccc2)CC1 -0.0124
Cc1ccn2cc(CNC(=O)CCl)nc2c1.Cl 0.326
Cc1ccc(C)c(Oc2ccc(CNC(=O)CCl)cn2)c1.Cl -0.0158
Cc1conc1C1CN(C(=O)CCl)C1 0.0369
O=C(CCl)N1CCC(c2noc3cc(F)ccc23)CC1 0.00234
C[C@H]1CN(C(=O)CCl)CCN1C(=O)c1cnn(C)c1.Cl -0.0598
C#Cc1cccc(NC(=O)CCl)c1 -0.274
CN(C)S(=O)(=O)c1ccccc1CNC(=O)CCl 0.197
